The text below walks through data of article PMC7862700, “An all-to-all approach to the identification of sequence-specific readers for epigenetic DNA modifications on cytosine”.

Test in all cases: DAPPL (digital affinity profiling via proximity ligation, sequencing); 10 mM Tris-HCl pH 7.5, 50 mM NaCl, 1 mM DTT, 4% glycerol, room temperature, 30 min; GST-TFs on glutathione beads, 16-mer random dsDNA library, 0.1% formaldehyde crosslink after washing; high values mean tight binding
One assay concerns the target T1, FEV (Homo sapiens, UniProt Q99581 1-238).
T1 sequence: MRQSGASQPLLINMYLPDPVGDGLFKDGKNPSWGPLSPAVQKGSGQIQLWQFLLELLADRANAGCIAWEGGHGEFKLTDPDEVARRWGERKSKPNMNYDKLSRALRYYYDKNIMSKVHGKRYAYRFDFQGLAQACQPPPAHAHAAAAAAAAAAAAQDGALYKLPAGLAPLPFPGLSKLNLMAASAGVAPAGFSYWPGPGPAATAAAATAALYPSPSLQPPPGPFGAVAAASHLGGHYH
To be noted: protein: recombinant; tags: N-terminal GST; dsDNA, one strand shown. Summed up: (§1)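 Human transcription factors fused to GST were expressed in yeast, captured on glutathione beads, given DNA barcodes and pooled with a GST-only negative control. Pools were incubated with 200 nmole of a 16-mer random double-stranded DNA library in Tris/NaCl/DTT/glycerol buffer at room temperature for 30 min. They were then washed, crosslinked with 0.1% formaldehyde, proximity-ligated (BsaI/T4 ligase, 1 h, 37 °C), PCR-amplified and sequenced on an Illumina NextSeq500. Binding signal is each 6-mer's read frequency for a factor divided by its frequency for the GST control.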

The next assay addresses ETV5 (Homo sapiens, UniProt P41161 1-510). To be noted: protein: recombinant; tags: N-terminal GST; dsDNA, one strand shown. In a few lines: as §1
The target in the next assay is HSF1 (Homo sapiens, UniProt Q00613 1-529). To be noted: protein: recombinant; tags: N-terminal GST; chain copies: 3; dsDNA, one strand shown. In a few lines: as §1
In the next assay the target is T2, SPIC (Homo sapiens, UniProt Q8N5J4 1-248).
T2 sequence: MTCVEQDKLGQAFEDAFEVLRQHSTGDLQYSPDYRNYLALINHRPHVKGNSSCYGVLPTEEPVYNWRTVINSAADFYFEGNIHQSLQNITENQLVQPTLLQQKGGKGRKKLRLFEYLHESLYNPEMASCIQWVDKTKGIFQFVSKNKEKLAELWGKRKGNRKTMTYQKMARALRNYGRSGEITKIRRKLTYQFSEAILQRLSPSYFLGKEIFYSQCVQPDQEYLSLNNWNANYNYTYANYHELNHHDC
To be noted: protein: recombinant; tags: N-terminal GST; dsDNA, one strand shown. Summed up: as §1

For a further assay, the target named is ELF4 (Homo sapiens, UniProt Q99607 1-663). The following applies: protein: recombinant; tags: N-terminal GST; dsDNA, one strand shown. In a few lines: as §1
A further assay has as its target T3, ELK4 (Homo sapiens, UniProt P28324-2 1-405).
T3 sequence: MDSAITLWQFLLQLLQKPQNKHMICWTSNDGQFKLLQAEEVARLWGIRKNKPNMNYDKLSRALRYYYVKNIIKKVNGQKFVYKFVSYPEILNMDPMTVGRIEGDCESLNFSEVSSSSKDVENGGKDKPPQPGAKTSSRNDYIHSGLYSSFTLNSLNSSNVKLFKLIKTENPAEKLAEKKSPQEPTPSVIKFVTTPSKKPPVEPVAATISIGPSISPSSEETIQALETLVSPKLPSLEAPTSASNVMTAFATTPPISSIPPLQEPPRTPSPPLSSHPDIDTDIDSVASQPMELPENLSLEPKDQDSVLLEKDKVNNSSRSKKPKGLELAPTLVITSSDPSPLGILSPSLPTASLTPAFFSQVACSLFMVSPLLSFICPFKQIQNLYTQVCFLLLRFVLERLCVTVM
The following applies: protein: recombinant; tags: N-terminal GST; dsDNA, one strand shown. In a few lines: as §1

The next assay addresses T4, ETV2 (Homo sapiens, UniProt O00321 1-342).
T4 sequence: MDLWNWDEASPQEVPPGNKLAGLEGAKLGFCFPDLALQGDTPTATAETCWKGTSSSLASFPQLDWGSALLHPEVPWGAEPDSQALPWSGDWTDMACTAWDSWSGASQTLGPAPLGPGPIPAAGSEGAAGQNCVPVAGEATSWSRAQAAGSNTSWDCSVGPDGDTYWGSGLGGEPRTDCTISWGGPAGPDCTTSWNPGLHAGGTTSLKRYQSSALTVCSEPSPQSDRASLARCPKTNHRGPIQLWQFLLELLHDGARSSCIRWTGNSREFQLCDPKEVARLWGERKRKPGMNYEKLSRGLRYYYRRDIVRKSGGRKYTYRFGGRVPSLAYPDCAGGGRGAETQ
To be noted: protein: recombinant; tags: N-terminal GST; dsDNA, one strand shown. In a few lines: as §1

For the next assay, the target named is T5, ELF3 (Homo sapiens, UniProt P78545 1-371).
T5 sequence: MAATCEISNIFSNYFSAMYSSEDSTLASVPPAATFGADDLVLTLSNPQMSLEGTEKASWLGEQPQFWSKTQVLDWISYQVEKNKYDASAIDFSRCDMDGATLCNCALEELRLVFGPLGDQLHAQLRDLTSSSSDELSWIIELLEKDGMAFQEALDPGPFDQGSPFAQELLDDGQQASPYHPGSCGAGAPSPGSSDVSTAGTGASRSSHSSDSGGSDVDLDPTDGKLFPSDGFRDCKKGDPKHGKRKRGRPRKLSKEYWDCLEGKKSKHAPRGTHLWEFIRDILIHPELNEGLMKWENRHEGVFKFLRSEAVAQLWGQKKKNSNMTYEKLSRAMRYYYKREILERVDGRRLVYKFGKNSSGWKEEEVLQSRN
To be noted: protein: recombinant; tags: N-terminal GST; dsDNA, one strand shown. In a few lines:
as §1

The next assay concerns the target CRX (Homo sapiens, UniProt O43186 1-299). To be noted: protein: recombinant; tags: N-terminal GST; dsDNA, one strand shown. In a few lines:
as §1

For the next assay, the target named is ETV1 (Homo sapiens, UniProt P50549 1-477). The following applies: protein: recombinant; tags: N-terminal GST; dsDNA, one strand shown. In a few lines:
as §1

The next assay addresses T6, ERF (Homo sapiens, UniProt P50548 1-548).
T6 sequence: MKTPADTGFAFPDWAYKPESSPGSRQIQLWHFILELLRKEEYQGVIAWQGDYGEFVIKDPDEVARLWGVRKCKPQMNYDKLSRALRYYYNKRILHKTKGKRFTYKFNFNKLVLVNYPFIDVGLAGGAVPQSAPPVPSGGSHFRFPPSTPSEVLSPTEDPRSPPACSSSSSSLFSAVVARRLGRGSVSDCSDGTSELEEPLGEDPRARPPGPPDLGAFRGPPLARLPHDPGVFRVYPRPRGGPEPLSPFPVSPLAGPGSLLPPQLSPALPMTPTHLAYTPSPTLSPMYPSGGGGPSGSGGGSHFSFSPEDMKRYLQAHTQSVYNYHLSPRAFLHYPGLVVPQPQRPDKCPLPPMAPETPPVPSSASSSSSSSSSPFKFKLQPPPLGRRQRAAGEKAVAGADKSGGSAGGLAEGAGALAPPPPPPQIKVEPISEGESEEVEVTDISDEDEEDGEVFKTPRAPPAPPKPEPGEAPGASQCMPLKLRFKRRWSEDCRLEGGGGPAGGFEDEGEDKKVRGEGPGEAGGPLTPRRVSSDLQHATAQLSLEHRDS
The following applies: protein: recombinant; tags: N-terminal GST; dsDNA, one strand shown. In a few lines: as §1

Another assay deals with T7, ETV3L (Homo sapiens, UniProt Q6ZN32 1-361).
T7 sequence: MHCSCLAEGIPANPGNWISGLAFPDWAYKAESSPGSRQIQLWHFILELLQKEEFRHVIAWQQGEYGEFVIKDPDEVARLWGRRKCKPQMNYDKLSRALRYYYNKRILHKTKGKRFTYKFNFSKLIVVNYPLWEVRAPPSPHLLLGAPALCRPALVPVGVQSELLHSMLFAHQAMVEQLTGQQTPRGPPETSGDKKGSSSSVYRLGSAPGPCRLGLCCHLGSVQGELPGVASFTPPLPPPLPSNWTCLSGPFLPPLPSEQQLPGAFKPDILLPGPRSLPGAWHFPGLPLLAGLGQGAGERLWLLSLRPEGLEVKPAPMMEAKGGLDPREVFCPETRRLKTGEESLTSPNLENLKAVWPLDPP
The following applies: protein: recombinant; tags: N-terminal GST; dsDNA, one strand shown. In a few lines: as §1

For a further assay, the target named is T8, ETS2 (Homo sapiens, UniProt P15036 1-469).
T8 sequence: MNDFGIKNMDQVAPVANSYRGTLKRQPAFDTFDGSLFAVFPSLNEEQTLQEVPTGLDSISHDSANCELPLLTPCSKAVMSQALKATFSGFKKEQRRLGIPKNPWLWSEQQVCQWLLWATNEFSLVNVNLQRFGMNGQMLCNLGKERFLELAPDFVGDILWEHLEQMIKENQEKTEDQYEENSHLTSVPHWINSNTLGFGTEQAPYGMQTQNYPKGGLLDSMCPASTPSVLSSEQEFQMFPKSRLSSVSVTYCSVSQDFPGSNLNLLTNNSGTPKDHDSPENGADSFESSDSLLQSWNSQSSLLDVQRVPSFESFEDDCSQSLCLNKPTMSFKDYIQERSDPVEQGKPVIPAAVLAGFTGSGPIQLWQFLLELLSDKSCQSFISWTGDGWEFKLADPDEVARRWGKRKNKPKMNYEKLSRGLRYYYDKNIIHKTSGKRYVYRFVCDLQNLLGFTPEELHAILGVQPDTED
The following applies: protein: recombinant; tags: N-terminal GST; dsDNA, one strand shown. In a few lines:
as §1

A further assay deals with T9, SPDEF (Homo sapiens, UniProt O95238 1-335).
T9 sequence: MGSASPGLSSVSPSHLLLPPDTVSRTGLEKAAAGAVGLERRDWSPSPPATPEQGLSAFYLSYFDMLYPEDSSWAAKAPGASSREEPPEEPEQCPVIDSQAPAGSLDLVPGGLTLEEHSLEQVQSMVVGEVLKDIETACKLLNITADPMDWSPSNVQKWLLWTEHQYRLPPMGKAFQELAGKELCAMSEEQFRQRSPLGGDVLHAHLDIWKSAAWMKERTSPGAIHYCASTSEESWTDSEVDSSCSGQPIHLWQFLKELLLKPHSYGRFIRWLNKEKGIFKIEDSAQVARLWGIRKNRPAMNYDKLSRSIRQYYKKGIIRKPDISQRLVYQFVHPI
The following applies: protein: recombinant; tags: N-terminal GST; dsDNA, one strand shown. In a few lines: as §1

For a further assay, the target named is T10, ETV7 (Homo sapiens, UniProt Q9Y603 1-341).
T10 sequence: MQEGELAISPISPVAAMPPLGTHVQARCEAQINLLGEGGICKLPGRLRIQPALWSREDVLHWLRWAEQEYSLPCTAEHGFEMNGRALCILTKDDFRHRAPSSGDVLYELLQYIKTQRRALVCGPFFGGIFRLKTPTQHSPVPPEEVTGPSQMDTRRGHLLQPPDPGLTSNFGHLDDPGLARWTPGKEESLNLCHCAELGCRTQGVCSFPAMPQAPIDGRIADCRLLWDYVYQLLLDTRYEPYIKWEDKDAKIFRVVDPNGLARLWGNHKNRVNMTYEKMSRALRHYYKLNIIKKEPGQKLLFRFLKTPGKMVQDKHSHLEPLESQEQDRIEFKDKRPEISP
The following applies: protein: recombinant; tags: N-terminal GST; dsDNA, one strand shown. Summed up: as §1

In another assay the target is T11, ELF5 (Homo sapiens, UniProt Q9UKW6-2 1-255).
T11 sequence: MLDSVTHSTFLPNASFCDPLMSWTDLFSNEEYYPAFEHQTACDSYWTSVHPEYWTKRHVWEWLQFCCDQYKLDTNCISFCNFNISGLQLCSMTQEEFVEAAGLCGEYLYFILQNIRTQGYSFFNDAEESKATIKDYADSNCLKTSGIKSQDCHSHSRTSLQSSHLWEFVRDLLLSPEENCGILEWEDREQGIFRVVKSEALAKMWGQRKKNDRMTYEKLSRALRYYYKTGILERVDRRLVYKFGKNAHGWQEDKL
To be noted: protein: recombinant; tags: N-terminal GST; dsDNA, one strand shown. Summed up: as §1

The target in a further assay is T12, ETV3 (Homo sapiens, UniProt P41162-2 1-143).
T12 sequence: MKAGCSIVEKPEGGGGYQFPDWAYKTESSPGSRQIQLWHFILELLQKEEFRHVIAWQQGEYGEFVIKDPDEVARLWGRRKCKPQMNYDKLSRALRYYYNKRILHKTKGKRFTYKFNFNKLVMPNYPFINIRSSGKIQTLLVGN
The following applies: protein: recombinant; tags: N-terminal GST; dsDNA, one strand shown. Summed up: as §1

The next assay deals with ETV6 (Homo sapiens, UniProt P41212 1-452). To be noted: protein: recombinant; tags: N-terminal GST; dsDNA, one strand shown. In a few lines:
as §1

ETV6, sequence (P41212 whole entry): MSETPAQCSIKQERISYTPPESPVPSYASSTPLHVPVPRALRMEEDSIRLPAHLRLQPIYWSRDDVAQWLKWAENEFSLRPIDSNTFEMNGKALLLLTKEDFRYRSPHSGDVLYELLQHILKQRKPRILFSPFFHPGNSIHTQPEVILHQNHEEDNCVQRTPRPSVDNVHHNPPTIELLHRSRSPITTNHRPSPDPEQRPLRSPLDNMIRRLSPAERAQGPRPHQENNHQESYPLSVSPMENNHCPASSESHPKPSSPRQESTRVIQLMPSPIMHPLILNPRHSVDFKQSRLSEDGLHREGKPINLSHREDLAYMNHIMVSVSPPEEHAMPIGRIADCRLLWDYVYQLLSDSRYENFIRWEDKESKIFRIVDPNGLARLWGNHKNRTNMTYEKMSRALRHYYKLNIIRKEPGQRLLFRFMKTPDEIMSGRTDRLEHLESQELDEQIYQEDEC
ELF4, sequence (Q99607 whole entry): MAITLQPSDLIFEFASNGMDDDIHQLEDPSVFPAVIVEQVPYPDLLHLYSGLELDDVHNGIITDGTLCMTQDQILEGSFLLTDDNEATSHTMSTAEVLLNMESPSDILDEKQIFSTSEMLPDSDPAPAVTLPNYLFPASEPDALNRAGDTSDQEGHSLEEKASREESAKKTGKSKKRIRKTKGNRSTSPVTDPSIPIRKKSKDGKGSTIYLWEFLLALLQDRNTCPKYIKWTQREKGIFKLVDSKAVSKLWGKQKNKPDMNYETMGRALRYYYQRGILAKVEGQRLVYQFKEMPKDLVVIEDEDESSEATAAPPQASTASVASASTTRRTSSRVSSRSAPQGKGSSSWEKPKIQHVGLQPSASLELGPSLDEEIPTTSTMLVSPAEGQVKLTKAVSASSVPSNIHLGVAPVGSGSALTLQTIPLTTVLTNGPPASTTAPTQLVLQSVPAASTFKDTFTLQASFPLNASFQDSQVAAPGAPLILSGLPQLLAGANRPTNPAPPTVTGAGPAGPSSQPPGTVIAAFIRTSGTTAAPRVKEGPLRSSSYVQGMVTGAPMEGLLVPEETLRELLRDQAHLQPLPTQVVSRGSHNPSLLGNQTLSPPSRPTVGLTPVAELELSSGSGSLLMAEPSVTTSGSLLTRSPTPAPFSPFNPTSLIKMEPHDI
ETV1, sequence (P50549 whole entry): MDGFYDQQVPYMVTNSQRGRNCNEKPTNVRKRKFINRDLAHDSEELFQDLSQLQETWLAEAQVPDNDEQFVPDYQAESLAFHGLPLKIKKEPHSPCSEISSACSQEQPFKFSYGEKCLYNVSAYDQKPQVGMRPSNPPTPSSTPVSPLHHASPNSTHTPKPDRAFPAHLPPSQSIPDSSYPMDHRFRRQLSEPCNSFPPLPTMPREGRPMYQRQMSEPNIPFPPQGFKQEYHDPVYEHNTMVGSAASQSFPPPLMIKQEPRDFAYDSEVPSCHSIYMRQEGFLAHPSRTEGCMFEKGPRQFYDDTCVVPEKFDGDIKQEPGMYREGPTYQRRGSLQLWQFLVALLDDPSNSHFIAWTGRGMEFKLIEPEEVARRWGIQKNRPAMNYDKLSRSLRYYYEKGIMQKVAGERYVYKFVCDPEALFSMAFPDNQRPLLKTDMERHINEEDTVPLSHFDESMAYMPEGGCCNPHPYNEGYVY
ETV5, sequence (P41161 whole entry): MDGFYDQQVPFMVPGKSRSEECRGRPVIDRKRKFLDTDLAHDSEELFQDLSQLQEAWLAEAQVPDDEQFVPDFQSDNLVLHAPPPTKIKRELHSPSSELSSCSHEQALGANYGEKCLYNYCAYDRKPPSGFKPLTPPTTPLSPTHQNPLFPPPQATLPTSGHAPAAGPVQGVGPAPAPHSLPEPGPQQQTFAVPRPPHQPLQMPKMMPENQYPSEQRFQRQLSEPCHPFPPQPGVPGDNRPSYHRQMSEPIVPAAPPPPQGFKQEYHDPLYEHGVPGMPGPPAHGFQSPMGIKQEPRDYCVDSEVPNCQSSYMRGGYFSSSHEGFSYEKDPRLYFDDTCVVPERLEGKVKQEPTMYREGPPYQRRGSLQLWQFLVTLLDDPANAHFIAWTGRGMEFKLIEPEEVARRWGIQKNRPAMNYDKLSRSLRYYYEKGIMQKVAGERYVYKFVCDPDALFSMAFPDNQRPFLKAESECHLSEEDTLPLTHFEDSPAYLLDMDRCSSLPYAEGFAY
HSF1, sequence (Q00613 whole entry): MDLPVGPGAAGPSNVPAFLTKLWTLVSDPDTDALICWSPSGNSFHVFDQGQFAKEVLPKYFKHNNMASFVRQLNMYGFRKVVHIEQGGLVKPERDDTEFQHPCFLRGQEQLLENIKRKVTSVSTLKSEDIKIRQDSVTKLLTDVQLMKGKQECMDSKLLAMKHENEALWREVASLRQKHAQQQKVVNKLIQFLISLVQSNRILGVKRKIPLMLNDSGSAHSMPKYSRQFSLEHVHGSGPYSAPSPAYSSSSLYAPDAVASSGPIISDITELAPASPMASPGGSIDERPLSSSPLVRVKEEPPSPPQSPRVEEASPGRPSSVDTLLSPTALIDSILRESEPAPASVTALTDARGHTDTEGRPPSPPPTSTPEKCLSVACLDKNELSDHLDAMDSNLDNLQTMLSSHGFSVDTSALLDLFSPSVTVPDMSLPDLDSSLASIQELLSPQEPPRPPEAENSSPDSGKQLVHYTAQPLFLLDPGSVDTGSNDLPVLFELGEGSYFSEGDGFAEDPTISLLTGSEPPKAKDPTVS
CRX, sequence (O43186 whole entry): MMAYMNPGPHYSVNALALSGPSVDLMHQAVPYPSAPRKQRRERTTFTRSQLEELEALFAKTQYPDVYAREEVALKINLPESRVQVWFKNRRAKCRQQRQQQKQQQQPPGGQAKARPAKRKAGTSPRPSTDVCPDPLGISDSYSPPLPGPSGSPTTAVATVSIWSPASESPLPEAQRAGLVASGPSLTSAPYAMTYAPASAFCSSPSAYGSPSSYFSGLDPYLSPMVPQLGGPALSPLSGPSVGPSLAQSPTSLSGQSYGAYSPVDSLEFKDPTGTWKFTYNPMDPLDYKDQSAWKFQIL

For the sequence TTTTAT, the binding signal is 1.32 fold enrichment (6-mer frequency, TF over GST control) with FEV; 1.26 fold enrichment (6-mer frequency, TF over GST control) with ETV5; 1.46 fold enrichment (6-mer frequency, TF over GST control) with HSF1; 1.39 fold enrichment (6-mer frequency, TF over GST control) with SPIC; 1.4 fold enrichment (6-mer frequency, TF over GST control) with ELF4; 1.26 fold enrichment (6-mer frequency, TF over GST control) with ELK4. The binding signal with ETV2 was 1.36 fold enrichment (6-mer frequency, TF over GST control); with ELF3, 1.32 fold enrichment (6-mer frequency, TF over GST control); with CRX, 1.77 fold enrichment (6-mer frequency, TF over GST control); with ETV1 it was 1.3 fold enrichment (6-mer frequency, TF over GST control); with ERF, 1.17 fold enrichment (6-mer frequency, TF over GST control); with ETV3L, 1.39 fold enrichment (6-mer frequency, TF over GST control). In addition, the binding signal with ETS2 is 1.23 fold enrichment (6-mer frequency, TF over GST control); with SPDEF, 1.22 fold enrichment (6-mer frequency, TF over GST control); with ETV7, 1.34 fold enrichment (6-mer frequency, TF over GST control); with ELF5 it was 1.3 fold enrichment (6-mer frequency, TF over GST control); with ETV3 it was 1.45 fold enrichment (6-mer frequency, TF over GST control); with ETV6, 1.36 fold enrichment (6-mer frequency, TF over GST control).
